These results are taken from PubChem BioAssay.

Assay [1] is described as follows: HepG2 liver cancer cell viability effects, profiling panel, resazurin fluorescence, 24 h, PK04 Diversity Set (AID 1172). Further: test concentration not given here. Particulars: higher = more signal.
Assay [2] can be described thus: basal S. cerevisiae growth modulation, no modifier, primary screen, OD600, strain BY4716, 24 h, basal condition (AID 1173). Particulars: OD600, 24 h, higher = more signal, called active from +8 up or from −8 down.
Assay [3] can be described thus: MM1S myeloma cell viability, profiling panel, resazurin fluorescence, basal, 24 h, PK04 Diversity Set (AID 1174).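 Further: MM1S multiple myeloma cell line; test concentration not given here.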 Particulars: higher = more signal, called active from +8 up or from −8 down.
The target in assay [4] is Dihydroorotate dehydrogenase (quinone), mitochondrial (Plasmodium falciparum (isolate 3D7)) (UniProt Q08210). As to the kind of experiment: PfDHODH enzyme inhibitors, primary screen, biochemical, C-terminal His tag, absorbance 600 nm (AID 1175).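 Further: recombinant parasite enzyme with a five histidine tag at its C terminus; test concentration not given here.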 Particulars: DCIP absorbance 600 nm, higher = more signal, called active from +8 up or from −8 down.
Chain of Dihydroorotate dehydrogenase (quinone), mitochondrial (Plasmodium falciparum (isolate 3D7)) (Q08210 whole entry, looked up): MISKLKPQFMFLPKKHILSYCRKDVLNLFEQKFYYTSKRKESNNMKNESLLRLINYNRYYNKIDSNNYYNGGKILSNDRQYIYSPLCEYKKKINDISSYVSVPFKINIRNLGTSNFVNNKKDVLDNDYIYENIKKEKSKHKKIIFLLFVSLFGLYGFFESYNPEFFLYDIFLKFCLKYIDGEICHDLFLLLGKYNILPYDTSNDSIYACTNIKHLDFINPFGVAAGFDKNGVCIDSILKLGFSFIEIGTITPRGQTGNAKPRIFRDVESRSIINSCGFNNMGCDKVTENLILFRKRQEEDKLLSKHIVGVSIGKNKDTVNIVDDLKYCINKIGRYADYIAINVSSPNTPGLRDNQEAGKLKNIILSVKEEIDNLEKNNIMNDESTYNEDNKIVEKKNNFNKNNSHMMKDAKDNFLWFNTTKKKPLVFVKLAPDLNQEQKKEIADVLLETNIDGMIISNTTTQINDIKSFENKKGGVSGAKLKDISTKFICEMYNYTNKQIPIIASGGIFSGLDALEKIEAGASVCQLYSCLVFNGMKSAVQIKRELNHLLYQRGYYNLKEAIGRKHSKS
Assay [5] in a line: P. aeruginosa biofilm formation inhibitors, primary screen, strain PAO1, LB-PBS medium, absorbance 600 nm (AID 1176). Further: test concentration not given here. Particulars: P. aeruginosa PAO1 growth/biofilm, A600, 12 h; higher = more signal.
Assay [6] can be described thus: S. cerevisiae RM11-1a growth modifiers, primary screen, strain RM11-1a, OD600, basal, 24 h (AID 1177).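 Further: cultures grown under basal conditions with no added stressor; test concentration not given here.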 Particulars: OD600, 24 h, higher = more signal, called active from +8 up or from −8 down.
The nature of assay [7]: E. coli acrAB mutant growth effects, primary screen, E. coli filamentation inducers, strain DRC39, OD650, 24 h (AID 1178).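 Further: growth measured as culture turbidity by optical density at 650 nm; test concentration not given here.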 Particulars: higher = more signal, called active from +8 up or from −8 down.
Assay [8] in a line: E. coli acrAB mutant growth effects, primary screen, E. coli filamentation inducers, strain DRC39, OD650, 48 h (AID 1179).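 Further: screen aims at cell division blockers that make cells filament.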 Particulars: E. coli DRC39 delta-acrAB growth, higher = more signal, called active from +8 up or from −8 down.
Assay [9] is described as follows: RPMI8226 myeloma cell viability, profiling panel, resazurin fluorescence, basal, 24 h, PK04 Diversity Set (AID 1180).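 Further: RPMI8826 multiple myeloma cell line at 5000 cells per well; test concentration not given here.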 Particulars: higher = more signal. In general terms: Alamar Blue is a resazurin reagent that responds to reducing activity.
Assay [10] has as its target E3 ubiquitin-protein ligase XIAP (Homo sapiens) (UniProt P98170). Briefly: XIAP binders, primary screen, biophysical, small-molecule microarray, fluorescence 635 nm (AID 1181).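 Further: score merges 667 nm emission and signal to noise over triplicate slides.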 Particulars: small-molecule microarray binding, higher = more signal.

Activity calls are given as the source filed them. Unless noted, how the calls were made is not given here.

Chain of E3 ubiquitin-protein ligase XIAP (Homo sapiens) (P98170 whole entry, looked up): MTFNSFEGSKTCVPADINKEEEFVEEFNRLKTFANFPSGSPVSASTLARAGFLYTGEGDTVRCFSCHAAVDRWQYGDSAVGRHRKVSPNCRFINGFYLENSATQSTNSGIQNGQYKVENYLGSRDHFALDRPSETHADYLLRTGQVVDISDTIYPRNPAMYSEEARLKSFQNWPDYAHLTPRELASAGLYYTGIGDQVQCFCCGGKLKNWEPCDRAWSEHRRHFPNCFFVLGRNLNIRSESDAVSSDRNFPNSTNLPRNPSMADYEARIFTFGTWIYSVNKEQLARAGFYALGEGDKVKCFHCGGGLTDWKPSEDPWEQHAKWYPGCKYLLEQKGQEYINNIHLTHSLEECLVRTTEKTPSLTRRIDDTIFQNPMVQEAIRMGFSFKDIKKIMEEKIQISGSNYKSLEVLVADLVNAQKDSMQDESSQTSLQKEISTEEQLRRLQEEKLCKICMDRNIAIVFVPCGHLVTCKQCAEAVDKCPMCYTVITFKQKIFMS

Consider `O=C/C=C/c1ccc2c(c1)OCO2`, for which the z-score in assay [1] is 0.134; in [2], -12.8 (active); in [3], -0.155 (inactive); in assay [5], 0.227 (inactive); in assay [6], -1.87 (inactive); in assay [7], -1.34 (inactive). For the same molecule, the z-score in [8] was 0.594 (inactive); in [9], -0.211. In addition, the composite z-score in [4] was -1.32 (inactive); in assay [10] it was -0.118.
Turning to `COc1cc2c(cc1OC)CN(C(=O)[C@@H]1[C@H]3C(=O)O[C@H](c4ccccc4)[C@H](c4ccccc4)N3[C@H](c3ccccc3OCCO)[C@@]13C(=O)Nc1ccc(C#CCNC(N)=O)cc13)CC2`, the z-score was 0.0227 in assay [1]; 0.74 (inactive) in [2]; -0.148 (inactive) in assay [3]; 2.93 (inactive) in [5]; 3 (inactive) in assay [6]; 1.13 (inactive) in assay [7]. Besides, the z-score in assay [8] was 1.31 (inactive); in [9], 0.088. Moreover, the composite z-score is -0.839 (inactive) in assay [4] and 0.153 in assay [10].
For the molecule `CCCNC(=O)[C@@]1(c2ccc([N+](=O)[O-])cc2)CC(=O)N(CC23CC4CC(CC(C4)C2)C3)[C@@H]1c1ccc(CO)cc1`, the z-score is -1.8 in [1]; 1.07 (inactive) in [2]; -3.32 (inactive) in assay [3]; 0.416 (inactive) in assay [5]; 1.05 (inactive) in assay [6]; -0.421 (inactive) in assay [7]. The z-score in assay [8] was -0.391 (inactive); in assay [9], -3.71. For the same molecule, the composite z-score was -0.225 (inactive) in [4] and 0.182 in assay [10].
`C=C(COC)C(=O)CC[C@H](OC(C)=O)c1cccc(OCCO)c1`: the z-score in assay [1] is -1.32; in assay [2], -0.764 (inactive); in assay [3], -0.854 (inactive); in assay [5], -0.73 (inactive); in assay [6] it was -0.496 (inactive); in assay [7] it was -1.03 (inactive). Further, the results for the z-score in [8] and in assay [9] were -0.639 (inactive) and -1.27, respectively. Further, the composite z-score is -0.859 (inactive) in [4] and 0.0346 in [10].
For `COCCOC(=O)N1C(=O)[C@@]2(c3cc(C#CCCO)ccc31)[C@H](c1ccc(O)cc1)N1[C@H](c3ccccc3)[C@H](c3ccccc3)OC(=O)[C@H]1[C@@H]2C(N)=O`, the z-score in [1] was -0.231; in assay [2], 0.0254 (inactive); in assay [3], -0.644 (inactive); in assay [5] it was 0.911 (inactive); in assay [6] it was 0.565 (inactive); in assay [7], 0.145 (inactive). The z-score in assay [8] was 0.138 (inactive); in assay [9], -1.08. Moreover, the results for the composite z-score in assay [4] and in assay [10] were -0.294 (inactive) and -0.0272, respectively.
As for `COC(=O)C[C@H]1O[C@]2(C(=O)N(Cc3ccccc3)c3ccc(NC(C)=O)cc32)[C@@H](C)[C@@H]1[Si](C)(C)c1ccc(OC)cc1`, the z-score in assay [1] was -1.11; in assay [2], 0.457 (inactive); in [3] it was -1.33 (inactive); in assay [5], -0.602 (inactive); in assay [6] it was 0.952 (inactive); in assay [7], -0.871 (inactive). Besides, the values for the z-score in assay [8] and in assay [9] were -0.69 (inactive) and -0.681, respectively. The composite z-score in assay [4] is 1.45 (inactive); in assay [10], -0.227.
For `COCCOC(=O)N1C(=O)[C@@]2(c3ccccc31)[C@H](c1ccc(O)cc1)N1[C@H](c3ccccc3)[C@H](c3ccccc3)OC(=O)[C@H]1[C@@H]2C(=O)N1CCc2cc(OC)c(OC)cc2C1`, the z-score was 0.129 in assay [1]; 0.0332 (inactive) in [2]; 0.612 (inactive) in assay [3]; 0.759 (inactive) in assay [5]; -0.33 (inactive) in assay [6]; 0.919 (inactive) in assay [7]. In addition, the z-score was 1.3 (inactive) in [8] and 0.471 in [9]. Also, the results for the composite z-score in assay [4] and in assay [10] were -0.888 (inactive) and -0.0841, respectively.
`O=C1OCC=C[C@H]2OC34C=CCN(c5ccc6ccccc6c5)C(=O)[C@H]3N(CCCO)C(=O)[C@@H]4[C@@H]12` (stereo not given in full): the z-score was -0.364 in [1]; -0.82 (inactive) in assay [2]; -0.712 (inactive) in assay [3]; -0.385 (inactive) in [5]; -0.13 (inactive) in assay [6]; -0.265 (inactive) in assay [7]. Besides, the z-score was -0.641 (inactive) in assay [8] and -2.41 in assay [9]. For the same molecule, the results for the composite z-score in [4] and in assay [10] were -0.959 (inactive) and -0.181, respectively.
As to `CC(C)C[C@@H]1NC(=O)[C@@H]2C[C@H](C(=O)NCCCCCC[N+](C)(C)C)[C@H](c3ccc(O)cc3)N2C1=O`, the z-score in assay [1] is -0.219; in [2], 0.54 (inactive); in assay [3] it was 0.181 (inactive); in [5], -0.282 (inactive); in [6] it was 1.11 (inactive); in [7], 0.487 (inactive). The z-score in assay [8] is 0.62 (inactive); in assay [9] it was 0.0176. The figures for the composite z-score in assay [4] and in assay [10] were 0.191 (inactive) and -0.0056, respectively.
Regarding `C=CCC(OC(C)=O)[C@@H]1[C@@H](N(Cc2cc3ccccc3o2)C(=O)c2ccc(C)cc2)c2cc(OCCCO)ccc2N1C(=O)c1ccc2ccccc2c1` (stereo not given in full), the z-score was 0.792 in assay [1]; -0.195 (inactive) in [2]; 0.951 (inactive) in assay [3]; -0.583 (inactive) in assay [5]; 0.0749 (inactive) in assay [6]; 0.786 (inactive) in [7]. Moreover, the z-score was 1.02 (inactive) in assay [8] and 1.72 in [9]. In addition, the results for the composite z-score in assay [4] and in assay [10] were -0.375 (inactive) and 0.0015, respectively.
Regarding `CC(C)C[C@@H]1NC(=O)[C@H]2C[C@@H](C(=O)NCCCCCCNC(=O)CS)[C@@H](c3cccc(OCCO)c3)N2C1=O`, the z-score in assay [1] was 0.808; in assay [2], -0.632 (inactive); in assay [3], 0.259 (inactive); in [5], -0.145 (inactive); in assay [6], 0.652 (inactive); in [7], 0.941 (inactive). Besides, the z-score in [8] was 1.08 (inactive); in assay [9], -0.258. Further, the composite z-score in assay [4] is -0.625 (inactive); in assay [10] it was 0.356.
Consider `O=C1OCCC=C[C@H]2OC34C=CCN(Cc5ccccc5)C(=O)[C@H]3N(CCCO)C(=O)[C@@H]4C12` (stereo not given in full), for which the z-score was 0.35 in assay [1]; -0.625 (inactive) in [2]; 1.33 (inactive) in assay [3]; 0.152 (inactive) in assay [5]; -0.0921 (inactive) in [6]; -0.638 (inactive) in assay [7]. For the same molecule, the z-score is 0.129 (inactive) in assay [8] and 0.165 in assay [9]. The composite z-score in assay [4] is -1.01 (inactive); in assay [10], -0.0116.
Consider `CCOC(=O)[C@H]1C/C=C/C[C@H](C(=O)OCC)C(=O)O[C@H]2[C@@H](OC)O[C@H](CO)[C@@H](OC(=O)Nc3ccc4c(c3)OCO4)[C@@H]2OC1=O`, for which the z-score is -4.19 in assay [1]; 0.273 (inactive) in [2]; -6.98 (inactive) in assay [3]; 1.2 (inactive) in assay [5]; 1.06 (inactive) in [6]; 1.03 (inactive) in assay [7]. The z-score in assay [8] was 1.53 (inactive); in assay [9], -6.84. The composite z-score was 0.0446 (inactive) in assay [4] and -0.102 in [10].
`COCCOC(=O)N1C(=O)[C@@]2(c3cc(C#CC4=CCCCC4)ccc31)[C@H](C(=O)N1CCc3cc(OC)c(OC)cc3C1)[C@H]1C(=O)O[C@H](c3ccccc3)[C@H](c3ccccc3)N1[C@@H]2c1ccccc1OCCO`: the z-score was -0.437 in assay [1]; 1.11 (inactive) in assay [2]; 0.224 (inactive) in [3]; 2.41 (inactive) in assay [5]; 1.78 (inactive) in assay [6]; -0.649 (inactive) in assay [7]. The z-score in [8] is 0.418 (inactive); in assay [9] it was -0.135. In addition, the composite z-score in assay [4] was -0.0424 (inactive); in [10] it was 0.0039.
As for `CCOC(=O)C[C@H]1[C@H](OC(=O)c2ccccc2-c2ccccc2)[C@@H](NC(=O)c2ccc3ccccc3c2)c2cc(OCCCO)ccc2N1C(=O)c1ccc2ccccc2n1`, the z-score in assay [1] is 1.33; in [2], 0.682 (inactive); in assay [3], 0.288 (inactive); in assay [5], -0.271 (inactive); in assay [6], 0.876 (inactive); in assay [7], 0.672 (inactive). For the same molecule, the z-score in assay [8] was 0.641 (inactive); in assay [9], 0.726. Moreover, the composite z-score in [4] is 0.428 (inactive); in [10] it was -0.144.
Regarding `COc1ccc(C#Cc2ccc3c(c2)[C@]2(C(=O)N3)[C@H](C(=O)NC[C@H](O)c3ccccc3)[C@H]3C(=O)O[C@H](c4ccccc4)[C@H](c4ccccc4)N3[C@@H]2c2ccc(OCCO)cc2)cc1`, the z-score in assay [1] was -1.07; in assay [2], 2.22 (inactive); in assay [3], -1.16 (inactive); in assay [5], 2.55 (inactive); in assay [6], 2.97 (inactive); in assay [7] it was -0.34 (inactive). Moreover, the z-score in [8] was -0.151 (inactive); in assay [9] it was -1.47. The composite z-score in assay [4] was -0.0157 (inactive); in assay [10], -0.125.
`C[C@H]1NC(=O)[C@H](Cc2ccccc2)NC(=O)[C@@]23C(=O)N[C@@H](Cc4ccccc4)C2[C@H](C)[C@@]2(C)O[C@H]2C3/C=C/C/C=C\CNC1=O` (stereo not given in full): the z-score in assay [1] was -0.23; in assay [2] it was 0.0145 (inactive); in assay [3] it was 0.557 (inactive); in [5] it was -0.246 (inactive); in assay [6], 1.16 (inactive); in assay [7], 1.32 (inactive). Moreover, the z-score in [8] is 0.64 (inactive); in assay [9] it was 1.07. The composite z-score in assay [4] was 0.742 (inactive); in assay [10] it was -0.173.
